Results on 54 compounds are retold here after PubChem BioAssay AID1233 (SRMLSC, 2008).

For the experiment, the target named is HMG-CoA reductase [Enterococcus faecalis] (UniProt Q9FD70). The experiment is described as follows: inhibitors of E. faecalis class II HMGR, confirmation, biochemical, Enterococcus faecalis (AID 1233).

SMILES strings stand for the structures. Potency and affinity values are given separately. The source made the active and inactive calls.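 How the source made its calls: active means a dose-response curve fit returns a half-maximal inhibitory concentration, extrapolated values included; inactive means the fit returns no such concentration.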

As to `O=C(Nc1ccc2c(c1)OCO2)c1ccc(COc2ccc3c(c2)CCC3)o1`, the outcome was inactive.

With `COc1ccc(-c2c(N)n[nH]c2C)cc1OC`, the outcome was inactive.

`O=C(COC(=O)CSc1cc(Cl)ccc1Cl)Nc1ncc(C(F)(F)F)cc1Cl`: the result was inactive.

Regarding `O=C(O)c1cc(-c2ccc(N3CCOCC3)cc2)nn1-c1ccccc1Cl`, the compound was classed as inactive.

For the compound `Cc1cc(C)nc(NC(=O)CCCC(=O)O)c1`, the call was inactive.

Take `Cc1ccc(NC(=O)c2ccc3nc[nH]c3c2)c(O)c1`: the call was inactive.

Regarding `C/C(CC(=O)NC1CCCCC1)=N\NC(=O)COc1ccc(C)cc1Br`, the compound was classed as inactive.

For the compound `FC(F)(F)c1cnc(Oc2ccc(-c3nnco3)cc2)c(Cl)c1`, the outcome was inactive.

Regarding `CCOc1ccccc1C(=O)NC1CCN(Cc2nnnn2C2CCCC2)CC1`, the outcome was inactive.

For the compound `CC(=O)N1CC2(C)CN(C(C)=O)CC(C)(C1)C2`, the compound was called inactive.

For `Cc1ccc2nsnc2c1N`, the compound was classed as inactive.

For `CN(C)CCCNC(=O)c1cc(C(=O)C2CCCCC2)c[nH]1`, the result was inactive.

`O=C(CSc1nc(-c2ccccc2)cs1)N1CCc2ccccc21`: the outcome was inactive.

As for `CCNC(=O)NC(=O)C(C)OC(=O)c1ccc(-n2nc(SC)sc2=S)cc1` (centres undefined), the call was inactive.

As to `CCOC(=O)c1sc(NC(=O)CSc2nccc(C)n2)nc1C`, the result was inactive.

Regarding `COc1cccc(CNC(=O)CCS(=O)(=O)c2cccs2)c1`, the result was inactive.

For the compound `N#CC(C#N)=Cc1cc2ccccc2nc1N1CCOCC1`, the result was inactive.

On to `CC(=O)Nc1ccc2c(c1)OCCO2`, for which the outcome was inactive.

For the compound `Cc1ccc(-c2cc(C(=O)NCc3ccc4c(c3)OCO4)[nH]n2)c(O)c1C`, the call was inactive.

Take `COc1ccc(CSc2nnnn2C)cc1[N+](=O)[O-]`: the compound was classed as inactive.

For the compound `Cc1cc(C)c(S(=O)(=O)c2ccccc2)c(OC(=O)c2c(F)cccc2F)n1`, the call was inactive.

Take `COc1ccc(/C=C/C(=O)NCCNC(=O)c2ccccc2)cc1OC`: the outcome was inactive.

For the compound `CC1CN(C(=O)c2cccc(S(=O)(=O)Nc3ccc(Cl)cc3)c2)CC(C)O1` (centres undefined), the result was inactive.

Take `CCOC(=O)C(CC)n1cnc2c(nnn2-c2ccc(OC)cc2)c1=O` (centres undefined): the compound was called inactive.

On to `Cc1nn2c(C(F)(F)F)cc(-c3ccc(Cl)cc3)nc2c1C(=O)N1CCOCC1`, for which the outcome was inactive.

Take `COc1ccccc1N(CC(O)CN(c1ccccc1)S(C)(=O)=O)S(=O)(=O)c1ccccc1` (centres undefined): the outcome was inactive.

With `COc1cccc(NC(=O)c2ccc3snnc3c2)c1`, the compound was classed as inactive.

For the compound `O=C(COCc1nc2ccccc2c(=O)[nH]1)NCC1CCCCC1`, the call was inactive.

For `Cc1ccc(-n2c(SCC(=O)N(C)C3CCS(=O)(=O)C3)nc3ccccc3c2=O)cc1` (centres undefined), the compound was called inactive.

For `CO/N=C/c1ccc(N2CCCC2)c([N+](=O)[O-])c1`, the compound was classed as inactive.

Take `Cc1cc(C)n(C2CC(=O)N(c3ccccc3)C2=O)n1` (centres undefined): the compound was classed as inactive.

As to `CCN(CC)CCOc1nc(C)nc2c1oc1ccccc12`, the compound was classed as inactive.

`O=C(O)C1CCCNC1` (centres undefined): the compound was called inactive.

For the compound `O=C1CC(=O)N(Cc2ccco2)C(=S)N1`, the compound was classed as inactive.

Regarding `CCOC(=O)c1cc2c(ccn2C)n1CC(=O)N1CCN(c2cccc(C(F)(F)F)c2)CC1`, the outcome was inactive.

In the case of `COc1ccccc1Sc1ccccc1/C=N/NC(N)=O`, the result was inactive.

For the compound `CCN(CCNCC(O)COCc1ccc(Cl)cc1)c1cccc(C)c1` (centres undefined), the outcome was inactive.

As for `COc1ccc(Cn2c(=O)sc3ccccc3c2=O)cc1`, the call was inactive.

On to `Cc1cc(/C=C(\C#N)C(=O)NCc2cccs2)c(C)[nH]1`, for which the call was inactive.

Take `Cc1cc(C(=O)NN=C2CCCCC2)c2ccccc2n1`: the outcome was inactive.

In the case of `CNC(=S)N/N=C(\C)c1ccc(N2CCOCC2)cc1`, the outcome was inactive.

`CCCCC(=O)Nc1nnc(C2=COCCO2)o1`: the result was inactive.

Regarding `CCOC(=O)c1cnn(-c2nc(-c3ccccc3)cs2)c1C(F)(F)F`, the result was inactive.

As to `O=C(CC(=O)NN=C1CCCCCC1)NCc1cccnc1`, the outcome was inactive.

Take `COc1ccc(/C=C/C(=O)NC(=S)NNC(=O)c2cccnc2)cc1OC`: the result was inactive.

As for `Cc1ccsc1C=C1C(=O)c2ccccc2C1=O`, the compound was classed as inactive.

With `O=C(Nc1ccccn1)c1cccc(S(=O)(=O)N2CCOCC2)c1`, the result was inactive.

Consider `COc1ccc(N=c2ssnc2Cl)cc1`, for which the outcome was inactive.

`COc1cc(OC)c(C(=O)NC2CC(C)(C)NC(C)(C)C2)cc1OC`: the result was inactive.

As for `C=CCNC(=O)C(C#N)c1nc2ccccc2nc1N1CCCCCC1` (centres undefined), the compound was called inactive.

With `S=C(NCc1ccccc1)N1CCN(c2cccc(Cl)c2)CC1`, the compound was classed as inactive.

Regarding `CN(C)S(=O)(=O)c1cccc(C(=O)Nc2ccc(S(=O)(=O)N3CCCC3)cc2)c1`, the compound was classed as inactive.

`Fc1ccc(-c2csc3[n+]2CCS3)cc1`: the outcome was inactive.

For the compound `COCCNC(=O)C(c1ccccc1C)N(C(=O)Cn1nnc2ccccc21)c1cccnc1` (centres undefined), the call was inactive.
